According to PubChem BioAssay (Tox21):
Records with an inconclusive call do not appear. Active and inactive are the calls of the source. Unless noted, the call rests on the fitted dose curve; in most records, active means well fitted curve in the direction sought with a large enough effect in the repeat runs; inconclusive means weak or mixed curves; inactive means no such curve, though single readings can be large; an effect the other way counts as inactive or inconclusive.

Experiments:
[1] = qHTS assay to identify aromatase inhibitors - cell viability counter screen (AID 743084);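 further: cells stimulated with testosterone during compound exposure; nearly all actives have a fitted effect of over 55% in size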
[2] = target: Aryl hydrocarbon receptor (Homo sapiens) (UniProt P35869); assay: qHTS assay to identify small molecule that activate the aryl hydrocarbon receptor (AhR) signaling pathway (AID 743085);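 further: HG2L7.5c1 human HepG2 liver cells with stably integrated DRE-driven firefly reporter; series mostly up to about 70 µM; nearly all actives have a fitted effect of over 15% in size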
Method in brief: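 HepG2 cells (HG2L7.5c1) stably carrying a firefly luciferase reporter driven by 20 dioxin responsive elements were exposed to compound for 24 h at 37C after a 5 h settling period; luminescence rise (ONE-Glo) indicated activation.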

[3] = qHTS assay to identify small molecule that activate the aryl hydrocarbon receptor (AhR) signaling pathway - cell viability counter screen (AID 743086);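 further: HepG2 liver cells carrying the AhR DRE luciferase reporter; series mostly up to about 70 µM; nearly all actives have a fitted effect of over 45% in size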
Method in brief: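 HepG2-AhR-luc (HG2L7.5c1) cells, 4000/well, treated 24 h at 37 C with compound; viability measured as CellTiter-Fluor fluorescence after 30 min in the same wells as the luciferase read.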

[4] = qHTS assay to identify small molecule antagonists of the peroxisome proliferator-activated receptor gamma (PPARg) signaling pathway - cell viability counter screen (AID 743194); further: nearly all actives have a fitted effect of over 55% in size
Method in brief: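 Cytotoxicity counter screen in PPARg-bla HEK293H cells, same wells as reporter assay. Compounds plus 50 nM rosiglitazone (final) for 17 h at 37 C, then viability read by CellTiter-Glo luminescence.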

[5] = qHTS assay for small molecule agonists of the antioxidant response element (ARE) signaling pathway (AID 743202; active means well fitted activation curve with a large enough effect in the signal ratio in the repeat runs, not every such curve was filed as active; the % refers to the signal ratio; further: potency means the concentration at half of the fitted maximal effect)
Method in brief: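 HepG2 ARE-bla reporter line, 2,000 cells/well; 5 h preincubation 37 C/5% CO2; compound (DMSO) 16 h 37 C; B/G FRET substrate 2 h RT; fluorescence intensity.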

[6] = qHTS assay for small molecule agonists of the antioxidant response element (ARE) signaling pathway - cell viability counter screen (AID 743203; calls by dose curve; further: nearly all actives have a fitted effect of over 55% in size)
Method in brief: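 Luminescence read-out (CellTiter-Glo, 30 min at room temperature) measured cell viability in the same wells as the ARE beta-lactamase reporter. HepG2 ARE-bla cells were treated with compounds for 16 hrs at 37C/5% CO2.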

[7] = qHTS assay for small molecule activators of the heat shock response signaling pathway - cell viability counter screen (AID 743209); further: nearly all actives have a fitted effect of over 50% in size
Method in brief: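 HSE-bla HeLa; 1500 cells/well; overnight 37 C, 5% CO2; compound 5 h 37 C; LiveBLAzer B/G substrate 2.5 h RT; CellTiter-Glo 30 min RT; luminescence.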

[8] = qHTS assay for small molecule activators of the heat shock response signaling pathway (AID 743210; active means well fitted activation curve with a large enough effect in the signal ratio in the repeat runs, with a control signal flat, not every such curve was filed as active; the % refers to the signal ratio;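 further: HeLa cells with beta-lactamase reporter driven by heat shock elements; series mostly up to about 63 µM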)
Method in brief: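 Beta-lactamase reporter read-out: FRET substrate fluorescence after 2.5 h at RT, following 5 h compound treatment at 37 C of HeLa cells carrying HSE-driven bla reporter; quantitative HTS format.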

[9] = qHTS assay to identify small molecule agonists of the peroxisome proliferator-activated receptor delta (PPARd) signaling pathway - cell viability counter screen (AID 743211); further: nearly all actives have a fitted effect of over 55% in size
Method in brief: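 PPARd-bla HEK293H cells (UAS-beta-lactamase reporter) were treated with compounds for 17 h at 37 C. Viability was then read in the same wells by CellTiter-Glo luminescence after 30 min at room temperature.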

[10] = target: Peroxisome proliferator-activated receptor delta (Homo sapiens) (UniProt Q03181); assay: qHTS assay to identify small molecule agonists of the peroxisome proliferator-activated receptor delta (PPARd) signaling pathway (AID 743212; calls by dose curve)
Method in brief: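 Read-out: beta-lactamase FRET fluorescence after 2 h room-temperature incubation with LiveBLAzer B/G substrate. Cells were HEK293H carrying a UAS-bla reporter for PPARd, treated at 37 C with DMSO-dissolved compounds.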

[11] = qHTS assay to identify small molecule antagonists of the peroxisome proliferator-activated receptor delta (PPARd) signaling pathway - cell viability counter screen (AID 743213); further: nearly all actives have a fitted effect of over 50% in size
Method in brief: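 Viability counter-screen, qHTS format: PPARd-bla HEK293H, L165041 300 nM final, 17 h compound exposure at 37 C, CellTiter-Glo luminescence after 30 min RT.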

[12] = target: Peroxisome proliferator-activated receptor delta (Homo sapiens) (UniProt Q03181); assay: qHTS assay to identify small molecule antagonists of the peroxisome proliferator-activated receptor delta (PPARd) signaling pathway (AID 743215; active means well fitted inhibition curve with a large enough effect in the signal ratio in the repeat runs, not every such curve was filed as active; the % refers to the signal ratio;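 further: cells stimulated with agonist L165041 at 300 nM final during compound exposure; series mostly up to about 62 µM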)
Method in brief: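 HEK293H GeneBLAzer PPARd UAS-bla reporter cells; cpd + L165041 300 nM final, 17 h 37 C; LiveBLAzer B/G FRET substrate 2 h RT; fluorescence intensity read-out. Antagonist mode.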

[13] = qHTS assay to identify small molecule antagonists of the farnesoid-X-receptor (FXR) signaling pathway - cell viability counter screen (AID 743221; active means well fitted cell-killing curve with a large enough effect in the repeat runs, not every such curve was filed as active; further: nearly all actives have a fitted effect of over 50% in size)
Method in brief: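 FXR-UAS-bla HEK 293T cells were treated with test compounds plus chenodeoxycholic acid (50 uM final) for 16 h at 37 C. Cell viability in the same wells was then read as CellTiter-Glo luminescence after 30 min at room temperature.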

[14] = target: Vitamin D3 receptor (Homo sapiens) (UniProt P11473); assay: qHTS assay to identify small molecule agonists of the vitamin D receptor (VDR) signaling pathway (AID 743222; calls by dose curve)
Method in brief: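 Beta-lactamase reporter readout (LiveBLAzer B/G FRET, 2 h RT) in VDR-bla cells after 16 h compound treatment at 37C, 5% CO2; cells pre-incubated 4 h before pin transfer of DMSO solutions.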

[15] = target: Vitamin D3 receptor (Homo sapiens) (UniProt P11473); assay: qHTS assay to identify small molecule antagonists of the vitamin D receptor (VDR) signaling pathway (AID 743223; active means well fitted inhibition curve with a large enough effect in the signal ratio in the repeat runs, not every such curve was filed as active; the % refers to the signal ratio)
Method in brief: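 VDR-bla cells were plated, incubated 4 h at 37C, then given compound and 1alpha,25-dihydroxyvitamin D3 (3 nM final). After 16 h at 37C, LiveBLAzer B/G FRET substrate was added for 2 h at room temperature and fluorescence read.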

[16] = qHTS assay to identify small molecule agonists of the farnesoid-X-receptor (FXR) signaling pathway - cell viability counter screen (AID 743218); further: nearly all actives have a fitted effect of over 45% in size
Method in brief: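 Luminescence from CellTiter-Glo, read after 30 min at RT, reports viability of GeneBLAzer FXR-UAS-bla HEK 293T cells treated 16 h with compounds in the wells used for the beta-lactamase reporter.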

[17] = target: Peroxisome proliferator-activated receptor gamma (Homo sapiens) (UniProt P37231); assay: qHTS assay to identify small molecule agonists of the peroxisome proliferator-activated receptor gamma (PPARg) signaling pathway (AID 743094; active means well fitted activation curve with a large enough effect in the signal ratio in the repeat runs, not every such curve was filed as active; the % refers to the signal ratio)
Method in brief: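 HEK293H PPARg-bla cells, 5 h settle at 37C/5% CO2; compound (DMSO) 17 h, 37C; B/G FRET substrate 1 h RT; fluorescence intensity read-out. qHTS format.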

[18] = target: Peroxisome proliferator-activated receptor gamma (Homo sapiens) (UniProt P37231); assay: qHTS assay to identify small molecule antagonists of the peroxisome proliferator-activated receptor gamma (PPARg) signaling pathway (AID 743191; calls by dose curve; further: series mostly up to about 63 µM; nearly all actives have a fitted effect of over 30% in size)
Method in brief: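 GeneBLAzer PPARg UAS-bla HEK293H cells, 5 h post-plating, exposed to compounds 17 h at 37C. LiveBLAzer B/G FRET substrate added for 1 h at room temperature; beta-lactamase reporter read by fluorescence intensity.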

[19] = target: Bile acid receptor (Homo sapiens) (UniProt Q96RI1); assay: qHTS assay to identify small molecule antagonists of the farnesoid-X-receptor (FXR) signaling pathway (AID 743217; active means well fitted inhibition curve with a large enough effect in the signal ratio in the repeat runs, not every such curve was filed as active; the % refers to the signal ratio)
Method in brief: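 Read-out: beta-lactamase FRET fluorescence (LiveBLAzer B/G substrate, 2 h, room temperature) in GeneBLAzer FXR-UAS-bla HEK 293T cells. Compounds were co-dosed with 50 uM chenodeoxycholic acid (final) and incubated 16 h at 37 °C.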

[20] = target: Bile acid receptor (Homo sapiens) (UniProt Q96RI1); assay: qHTS assay to identify small molecule agonists of the farnesoid-X-receptor (FXR) signaling pathway (AID 743220; active means well fitted activation curve with a large enough effect in the signal ratio in the repeat runs, not every such curve was filed as active; the % refers to the signal ratio)
Method in brief: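 FXR-UAS-bla HEK 293T cells carrying a UAS-driven beta-lactamase reporter were plated for 5 h at 37C/5% CO2, then exposed to DMSO-dissolved Tox21 10K compounds for 16 h at 37C. A LiveBLAzer B/G FRET substrate was loaded for 2 h at room temperature before fluorescence reading.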
On the % scale 0 is the no-effect control and ±100 the full control effect.

Chain of Aryl hydrocarbon receptor (Homo sapiens) (P35869 whole entry, looked up): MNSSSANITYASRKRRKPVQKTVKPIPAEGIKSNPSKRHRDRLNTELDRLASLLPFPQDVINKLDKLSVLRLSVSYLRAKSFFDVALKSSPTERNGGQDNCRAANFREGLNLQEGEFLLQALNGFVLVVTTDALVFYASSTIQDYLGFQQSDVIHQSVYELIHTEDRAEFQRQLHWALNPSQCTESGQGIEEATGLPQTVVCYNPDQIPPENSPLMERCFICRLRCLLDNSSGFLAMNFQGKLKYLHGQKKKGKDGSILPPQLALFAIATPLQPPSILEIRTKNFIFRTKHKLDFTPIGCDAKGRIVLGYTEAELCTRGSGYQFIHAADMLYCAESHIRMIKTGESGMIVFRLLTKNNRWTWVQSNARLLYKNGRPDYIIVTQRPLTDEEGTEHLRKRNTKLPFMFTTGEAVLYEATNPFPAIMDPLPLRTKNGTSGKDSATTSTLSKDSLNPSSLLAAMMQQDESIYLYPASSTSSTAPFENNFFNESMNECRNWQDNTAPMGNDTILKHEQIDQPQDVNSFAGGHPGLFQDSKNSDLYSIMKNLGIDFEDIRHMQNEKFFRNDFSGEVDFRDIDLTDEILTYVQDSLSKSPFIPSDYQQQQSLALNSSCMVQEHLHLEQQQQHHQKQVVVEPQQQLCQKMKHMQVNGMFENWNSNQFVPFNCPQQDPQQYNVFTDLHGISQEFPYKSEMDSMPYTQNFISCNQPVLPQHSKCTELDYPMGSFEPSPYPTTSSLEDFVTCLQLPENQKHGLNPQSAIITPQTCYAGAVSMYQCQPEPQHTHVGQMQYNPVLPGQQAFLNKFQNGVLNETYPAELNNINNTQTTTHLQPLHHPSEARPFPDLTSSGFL
Chain of Bile acid receptor (Homo sapiens) (Q96RI1 whole entry, looked up): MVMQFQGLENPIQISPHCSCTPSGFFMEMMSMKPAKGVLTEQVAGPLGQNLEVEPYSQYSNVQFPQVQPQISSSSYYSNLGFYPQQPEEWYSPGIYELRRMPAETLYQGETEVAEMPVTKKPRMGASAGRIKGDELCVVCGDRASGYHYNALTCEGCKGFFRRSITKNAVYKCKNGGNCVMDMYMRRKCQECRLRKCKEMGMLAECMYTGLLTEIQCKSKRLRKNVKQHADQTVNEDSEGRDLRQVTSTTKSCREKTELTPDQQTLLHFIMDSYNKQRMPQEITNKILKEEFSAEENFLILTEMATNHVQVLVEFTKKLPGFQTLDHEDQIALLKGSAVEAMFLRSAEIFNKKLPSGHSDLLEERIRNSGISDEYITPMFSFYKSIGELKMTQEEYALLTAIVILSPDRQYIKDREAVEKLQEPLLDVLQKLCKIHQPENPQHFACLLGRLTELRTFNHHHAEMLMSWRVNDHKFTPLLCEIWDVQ
Chain of Peroxisome proliferator-activated receptor delta (Homo sapiens) (Q03181 whole entry, looked up): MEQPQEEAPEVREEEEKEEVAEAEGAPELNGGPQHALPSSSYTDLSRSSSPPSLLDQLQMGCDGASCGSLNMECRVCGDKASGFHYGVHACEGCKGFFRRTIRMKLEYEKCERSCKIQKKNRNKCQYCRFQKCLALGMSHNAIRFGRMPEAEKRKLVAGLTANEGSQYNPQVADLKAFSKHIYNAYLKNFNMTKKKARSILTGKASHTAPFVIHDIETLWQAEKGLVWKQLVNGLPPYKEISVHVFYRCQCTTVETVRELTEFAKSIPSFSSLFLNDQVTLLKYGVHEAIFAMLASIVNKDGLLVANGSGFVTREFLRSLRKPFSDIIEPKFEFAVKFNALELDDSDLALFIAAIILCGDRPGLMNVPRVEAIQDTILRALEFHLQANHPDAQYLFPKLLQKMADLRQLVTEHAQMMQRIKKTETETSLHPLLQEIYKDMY
Chain of Peroxisome proliferator-activated receptor gamma (Homo sapiens) (P37231 whole entry, looked up): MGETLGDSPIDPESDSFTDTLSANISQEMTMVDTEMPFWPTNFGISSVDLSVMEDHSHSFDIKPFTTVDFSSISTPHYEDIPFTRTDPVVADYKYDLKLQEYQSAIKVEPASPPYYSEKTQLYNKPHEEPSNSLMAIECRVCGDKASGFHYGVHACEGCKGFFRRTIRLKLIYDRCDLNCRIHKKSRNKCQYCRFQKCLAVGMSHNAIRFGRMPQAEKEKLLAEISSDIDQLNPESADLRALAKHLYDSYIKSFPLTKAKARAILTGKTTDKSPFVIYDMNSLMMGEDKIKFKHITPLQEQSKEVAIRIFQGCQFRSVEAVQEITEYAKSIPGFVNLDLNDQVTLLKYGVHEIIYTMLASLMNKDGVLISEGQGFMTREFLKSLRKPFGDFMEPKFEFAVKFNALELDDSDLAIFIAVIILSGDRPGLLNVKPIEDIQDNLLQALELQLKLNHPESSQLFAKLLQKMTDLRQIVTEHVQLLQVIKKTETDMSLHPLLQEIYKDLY
Chain of Vitamin D3 receptor (Homo sapiens) (P11473 whole entry, looked up): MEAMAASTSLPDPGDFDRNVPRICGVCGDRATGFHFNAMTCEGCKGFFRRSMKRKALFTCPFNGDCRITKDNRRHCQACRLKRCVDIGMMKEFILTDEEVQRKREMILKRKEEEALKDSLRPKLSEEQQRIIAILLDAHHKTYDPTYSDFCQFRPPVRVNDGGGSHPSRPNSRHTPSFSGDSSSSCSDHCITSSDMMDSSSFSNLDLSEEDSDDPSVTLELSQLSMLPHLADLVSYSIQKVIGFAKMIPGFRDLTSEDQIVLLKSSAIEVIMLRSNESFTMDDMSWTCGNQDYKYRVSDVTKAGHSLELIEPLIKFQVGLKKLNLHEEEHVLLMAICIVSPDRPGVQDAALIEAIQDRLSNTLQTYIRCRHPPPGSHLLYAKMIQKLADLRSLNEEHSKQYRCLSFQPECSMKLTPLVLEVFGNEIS

Cn1c(=O)c2c(ncn2CCO)n(C)c1=O
inactive: Potency [1] | Potency [2] | Potency [3] | outcome [4] | Potency [5] | outcome [6] | Potency [7] | outcome [8] | outcome [9] | outcome [10] | outcome [11] | outcome [12] | outcome [13] | outcome [14] | outcome [15]

CCC/C=C(\C=O)CC
inactive: Potency [1] | Potency [2] | Potency [3] | outcome [4] | Potency [5] | outcome [6] | Potency [7] | outcome [8] | outcome [9] | outcome [10] | outcome [11] | outcome [13] | outcome [14]

OC1OCCOC1O (stereo not given)
inactive: Potency [1] | Potency [2] | Potency [3] | outcome [4] | Potency [5] | outcome [6] | Potency [7] | outcome [8] | outcome [9] | outcome [11] | outcome [16] | outcome [13] | outcome [14] | outcome [15]

CCOC(CN1CCN(CC(C)C(=O)c2ccccc2)CC1)c1ccccc1 (stereo not given)
inactive: Potency [1] | Potency [2] | Potency [17] | outcome [4] | outcome [8] | outcome [9] | outcome [11] | outcome [12] | outcome [16] | outcome [13]
active: Potency [5] 10.3 µM

OC[C@H]1O[C@@H](O[C@@H]2[C@@H](CO)O[C@](O)(CO)[C@H]2O)[C@H](O)[C@@H](O)[C@H]1O
inactive: Potency [1] | Potency [3] | Potency [17] | outcome [18] | outcome [4] | Potency [5] | outcome [6] | Potency [7] | outcome [8] | outcome [9] | outcome [11] | outcome [13] | outcome [14]

Nc1nc(-c2ccccc2)c(Br)c(=O)[nH]1
inactive: Potency [1] | Potency [3] | Potency [17] | outcome [18] | outcome [4] | Potency [5] | outcome [6] | Potency [7] | outcome [8] | outcome [9] | outcome [10] | outcome [11] | outcome [12] | outcome [16] | outcome [13] | outcome [14] | outcome [15]

Cc1c(N)cccc1Cl
inactive: Potency [1] | Potency [3] | Potency [17] | outcome [18] | outcome [4] | outcome [6] | outcome [8] | outcome [9] | outcome [10] | outcome [11] | outcome [12] | outcome [19] | outcome [20] | outcome [13]

CC(C)C[C@@H]1[C@H](c2ccccc2)OC(=O)N1CCCN1CCCCCC1
inactive: outcome [18] | Potency [5] | outcome [6] | Potency [7] | outcome [8] | outcome [11] | outcome [12] | outcome [13]

[O-][n+]1cccc(/C(Cl)=N/OC[C@@H](O)CN2CCCCC2)c1
inactive: outcome [4] | Potency [5] | outcome [6] | Potency [7] | outcome [8] | outcome [9] | outcome [10] | outcome [11] | outcome [16] | outcome [13]

CN(C)CCCCl
inactive: Potency [1] | Potency [3] | outcome [4] | Potency [5] | outcome [6] | Potency [7] | outcome [8] | outcome [9] | outcome [10] | outcome [19] | outcome [20] | outcome [13] | outcome [14]

CCn1cc(C(=O)O)c(=O)c2cnc(N3CCCC3)nc21
inactive: Potency [3] | activity change, negative = cytotoxicity [4] -3.06% [at 13.2 µM] | activation [5] -1.91% [at 8.36 µM] | viability change, negative = cytotoxic [6] 0.125% [at 8.36 µM] | activity change, negative = cytotoxicity [7] 1.32% [at 13.2 µM] | activity change, negative = cytotoxicity [9] 3.01% [at 13.2 µM] | activation [10] -4.9% [at 13.2 µM] | viability change, negative = cytotoxic [11] -17.7% [at 13.7 µM] | ratio activity, negative = inhibition [12] -14.6% [at 13.7 µM] | activity change, negative = inhibition [19] 6.21% [at 13.2 µM] | viability change, negative = cytotoxic [16] -3.43% [at 13.2 µM] | activity change, negative = cytotoxicity [13] -0.638% [at 13.2 µM]
